Source: PubChem BioAssay (NCATS)
Values joined by “and” are separate entries in the source; they are usually repeats but may differ in a detail not shown here. Identical values can stand only once. Results filed as inconclusive are left out. Unmarked numbers belong to inactive results. Active and inactive are the calls of the source. The call rests on the fitted dose curve; in most records, active means well fitted curve in the direction sought with a large enough effect; inconclusive means small, poorly fitted or top-dose-only effect, or another doubt; inactive means no such curve, though single readings can be large; an effect the other way counts as inactive or inconclusive.

How the values were obtained:
[1] = target: Cellular tumor antigen p53 (Homo sapiens) (UniProt P04637); test: Primary qHTS for small molecule compounds that upregulate eGFP-tagged delta133p53alpha (in N-terminal) cells. (AID 2060322); conditions: NCI-H358 eGFP-delta133p53alpha fluorescence, 24 h; activation: hits give high values; further: nearly all actives have a fitted effect of over 75% in size; further: potency means the concentration at half of the fitted maximal effect;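 on activation: cells pre-induced with doxycycline then dosed without doxycycline; series mostly up to about 56 µM; 0% = DMSO vehicle and 100% = reference activator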
Procedure, shortened: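 NCI-H358 cells pre-induced 24 h with 10 ng/ml doxycycline for eGFP-delta133p53alpha, plated dox-free and exposed 24 h at 37C to titrated compounds. Fixed, Hoechst-stained; gated GFP peak intensity by laser scanning cytometry, normalized to DMSO (0%) and 57.5 uM 5-azacytidine (100%).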

[2] = target: Aldehyde dehydrogenase, mitochondrial (Homo sapiens) (UniProt P05091); test: qHTS for Inhibitors of the Aldehyde Dehydrogenase Family (ALDH2) Primary screen (AID 2061308);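 further: plate controls were vehicle for no effect and reference inhibitor for full effect; nearly all actives have a fitted effect of over 55% in size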
[3] = target: Retinaldehyde dehydrogenase 3 (Homo sapiens) (UniProt P47895); test: qHTS for Inhibitors of the Aldehyde Dehydrogenase Family (ALDH1A3) Validation screen (AID 2061312); further: on the % scale 0 is the no-effect control and ±100 the full control effect; nearly all actives have a fitted effect of over 45% in size
[4] = target: Retinaldehyde dehydrogenase 3 (Homo sapiens) (UniProt P47895); test: qHTS for Inhibitors of the Aldehyde Dehydrogenase Family (ALDH1A3) Primary screen (AID 2061315);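 further: plate controls were DMSO vehicle for no effect and reference inhibitor for full effect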
[5] = BET inhibitor-based combinations targeting novel dependencies in MECOM-rearranged (r) AML: SET-2 cell line (AID 2202231); conditions: SET-2 AML cells viability, CellTiter-Glo luminescence, 48 h; viability: hits give low values, concentration not given here; further: nearly all actives have a fitted effect of over 35% in size; further: potency means the concentration at half of the fitted maximal effect;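 on viability: plate controls were DMSO treated cells for no effect and wells without cells for full effect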
Procedure, shortened: (§1)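 Viability of cells (500 per well) is scored by luminescent CellTiter-Glo at 48 hr post-dosing. Eleven-point titrations are normalized to DMSO and empty controls and reduced to AUC values.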

[6] = BET inhibitor-based combinations targeting novel dependencies in MECOM-rearranged (r) AML: OCI-AML3 cell line (AID 2202232); conditions: Potency: OCI-AML3 viability; further: nearly all actives have a fitted effect of over 35% in size; further: potency means the concentration at half of the fitted maximal effect
Procedure, shortened: as §1

[7] = BET inhibitor-based combinations targeting novel dependencies in MECOM-rearranged (r) AML: MV-4-11 cell line (AID 2202233); further: nearly all actives have a fitted effect of over 45% in size; further: potency means the concentration at half of the fitted maximal effect
Procedure, shortened: (§2)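 Using pin-tool transfer, drugs were added in 11 doses to cells (500/well), incubated 48 hr, and assessed with CellTiter-Glo. Z-AUC is a mean-centring transformation applied separately to each screened line.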

[8] = BET inhibitor-based combinations targeting novel dependencies in MECOM-rearranged (r) AML: HNT-34 cell line (AID 2202234); further: nearly all actives have a fitted effect of over 35% in size; further: potency means the concentration at half of the fitted maximal effect
Procedure, shortened: as §2

[9] = BET inhibitor-based combinations targeting novel dependencies in MECOM-rearranged (r) AML: UCSD-AML1 cell line (AID 2202235); further: nearly all actives have a fitted effect of over 40% in size; further: potency means the concentration at half of the fitted maximal effect
Procedure, shortened: as §2

[10] = BET inhibitor-based combinations targeting novel dependencies in MECOM-rearranged (r) AML: AML-194 cell line (AID 2202237; further: nearly all actives have a fitted effect of over 40% in size; further: potency means the concentration at half of the fitted maximal effect)
Procedure, shortened: as §1

[11] = BET inhibitor-based combinations targeting novel dependencies in MECOM-rearranged (r) AML: AML-191 cell line (AID 2202236; further: nearly all actives have a fitted effect of over 35% in size; further: potency means the concentration at half of the fitted maximal effect)
Procedure, shortened: as §1

Chain of Cellular tumor antigen p53 (Homo sapiens) (P04637 whole entry, looked up): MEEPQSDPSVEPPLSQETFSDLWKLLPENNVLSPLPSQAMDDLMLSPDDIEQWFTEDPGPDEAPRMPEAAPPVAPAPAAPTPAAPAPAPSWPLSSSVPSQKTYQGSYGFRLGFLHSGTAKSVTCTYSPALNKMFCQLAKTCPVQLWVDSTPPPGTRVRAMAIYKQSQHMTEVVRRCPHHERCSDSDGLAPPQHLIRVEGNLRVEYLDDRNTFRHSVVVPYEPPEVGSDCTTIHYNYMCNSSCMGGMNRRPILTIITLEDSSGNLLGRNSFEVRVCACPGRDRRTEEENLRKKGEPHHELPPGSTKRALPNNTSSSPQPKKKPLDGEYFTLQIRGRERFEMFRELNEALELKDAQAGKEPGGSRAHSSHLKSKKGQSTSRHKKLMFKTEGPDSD

Cc1cc2c(s1)Nc1ccccc1N=C2N1CCN(C)CC1
activation [1]: -5.86% and 20.9% and -11.5% | Potency [2]: inactive | Potency [3]: inactive | Potency [4]: inactive | viability [5]: 111% | Potency [6]: inactive | Potency [7]: inactive | Potency [8]: inactive | Potency [9]: inactive | Potency [10]: inactive

COc1cccc2c(NCc3ccccc3)nc(-n3c(N)nc4ccccc43)nc12
activation [1]: -21.2% | Potency [2]: inactive | Potency [3]: inactive | Potency [4]: inactive | Potency [5]: 7420 nM (active) | Potency [6]: 3320 nM (active) | Potency [7]: 7420 nM (active) | Potency [8]: 3720 nM (active) | Potency [9]: 4170 nM (active) | Potency [11]: 2950 nM (active) | Potency [10]: 2630 nM (active)

CCc1cccc2c3c([nH]c12)[C@@](CC)(CC(=O)O)OCC3
activation [1]: -4.77% | Potency [2]: inactive | Potency [3]: inactive | Potency [4]: inactive | viability [5]: 112% | Potency [6]: inactive | Potency [7]: inactive | Potency [8]: inactive | Potency [9]: inactive | Potency [11]: inactive | Potency [10]: inactive

CC[C@@H](C)Nc1cc(C(=O)NC2CC3CCC(C2)N3c2ccc(C(=O)C3CC3)cn2)c(C)cc1C(N)=O (stereo partly drawn)
activation [1]: -11% | Potency [2]: inactive | Potency [3]: inactive | Potency [4]: inactive | Potency [5]: 132 nM (active) | Potency [6]: 166 nM (active) | Potency [7]: 66.1 nM (active) | Potency [8]: 148 nM (active) | Potency [9]: 263 nM (active) | Potency [11]: 209 nM (active) | Potency [10]: 118 nM (active)

CCOc1cc2c(c(F)c1OCC)C(=N)N(CC(=O)c1cc(N3CCOCC3)c(OC)c(C(C)(C)C)c1)C2
activation [1]: -9.71% | Potency [2]: inactive | Potency [3]: inactive | Potency [4]: inactive | Potency [5]: 16600 nM (active) | Potency [6]: 16600 nM (active) | Potency [7]: 8330 nM (active) | Potency [8]: 8330 nM (active) | Potency [11]: 16600 nM (active) | Potency [10]: 10500 nM (active)

COC(=O)Nc1nc2ccc(C(=O)c3ccc(F)cc3)cc2[nH]1
activation [1]: 8.15% and 21.5% | Potency [2]: inactive | Potency [3]: inactive | Potency [4]: inactive | Potency [5]: 833 nM (active) | Potency [6]: 590 nM (active) | Potency [7]: 742 nM (active) | Potency [8]: 417 nM (active) | Potency [9]: 468 nM (active) | Potency [11]: 332 nM (active) | Potency [10]: 332 nM (active)

Cc1nnc(C(C)C)n1C1CC2CCC(C1)N2CCC(NC(=O)C1CCC(F)(F)CC1)c1ccccc1 (stereo not drawn)
activation [1]: -3.82% | Potency [2]: inactive | Potency [3]: inactive | Potency [4]: inactive | viability [5]: 109% | Potency [6]: inactive | Potency [7]: inactive | Potency [8]: inactive | Potency [9]: inactive | Potency [11]: inactive | Potency [10]: inactive

CC[C@@]1(O)C(=O)OCc2c1cc1n(c2=O)Cc2cc3cc(O)ccc3nc2-1
Potency [1]: 1.51 µM (active) and 19.3 µM (active) | Potency [2]: inactive | Potency [3]: inactive | Potency [4]: inactive | Potency [5]: 33.2 nM (active) | Potency [6]: 14.8 nM (active) | Potency [7]: 6.6 nM (active) | Potency [8]: 7.4 nM (active) | Potency [9]: 13.2 nM (active) | Potency [11]: 13.2 nM (active) | Potency [10]: 20.9 nM (active)

CN1CCN(Cc2ccc(NC(=O)Nc3ccc(Oc4cc(NC(=O)C5CC5)ncn4)cc3)cc2C(F)(F)F)CC1
Potency [1]: 968 nM (active) | Potency [2]: inactive | Potency [3]: inactive | Potency [4]: inactive | Potency [5]: 742 nM (active) | Potency [6]: 372 nM (active) | Potency [7]: 3.7 nM (active) | Potency [8]: 46.8 nM (active) | Potency [9]: 372 nM (active) | Potency [11]: 590 nM (active) | Potency [10]: 833 nM (active)

CC(=O)c1cnc2ccc(-c3cc(Cl)c(O)c(Cl)c3)nc2c1NC1CCC(CN(C)C)CC1 (stereo not drawn)
Potency [1]: 153 nM (active) and 195 nM (active) | activity change, negative = inhibition [2]: 21.4% [at 11.2 µM] | activity change, negative = inhibition [3]: 24.3% [at 20.1 µM] | activity change, negative = inhibition [4]: 9.88% [at 11.2 µM] | Potency [5]: 60.5 nM (active) | Potency [6]: 121 nM (active) | Potency [7]: 17.1 nM (active) | Potency [8]: 48.1 nM (active) | Potency [9]: 27 nM (active) | Potency [11]: 48.1 nM (active) | Potency [10]: 60.5 nM (active)

Nc1nc(F)nc2c1ncn2[C@@H]1O[C@H](CO)[C@@H](O)[C@@H]1O
activation [1]: -5.02% and -9.07% | Potency [2]: inactive | Potency [3]: inactive | Potency [4]: inactive | Potency [5]: 14800 nM (active) | Potency [6]: 10500 nM (active) | Potency [7]: 9340 nM (active) | Potency [8]: 14800 nM (active) | Potency [9]: 1050 nM (active) | Potency [10]: 3720 nM (active)

Clc1cccc(-n2nnnc2NCc2ccccc2Oc2ccccn2)c1Cl
activation [1]: -7.52% and 10.5% | Potency [2]: inactive | Potency [3]: inactive | Potency [4]: inactive | viability [5]: 103% | Potency [6]: inactive | Potency [7]: inactive | Potency [8]: inactive | Potency [9]: inactive | Potency [11]: inactive | Potency [10]: inactive

Nc1ncnc2c1c(-c1cnc3[nH]ccc3c1)nn2C1CCCC1
Potency [1]: 26900 nM (active) | Potency [2]: inactive | Potency [3]: inactive | Potency [4]: inactive | Potency [5]: 3720 nM (active) | Potency [6]: 4170 nM (active) | Potency [7]: 1660 nM (active) | Potency [8]: 417 nM (active) | Potency [10]: 1860 nM (active)
